{"source": "PubChem BioAssay (Tox21)", "note": "Calls of active or inactive are those of the source. Calls come from the whole dose curve. Peptide text beside a SMILES is read from it. % is set by controls: 0 for no effect and ±100 for the full control effect."}
{"biological_target": "Muscarinic acetylcholine receptor M1 (Homo sapiens) (UniProt P11229)", "sequence (P11229 whole entry, looked up)": "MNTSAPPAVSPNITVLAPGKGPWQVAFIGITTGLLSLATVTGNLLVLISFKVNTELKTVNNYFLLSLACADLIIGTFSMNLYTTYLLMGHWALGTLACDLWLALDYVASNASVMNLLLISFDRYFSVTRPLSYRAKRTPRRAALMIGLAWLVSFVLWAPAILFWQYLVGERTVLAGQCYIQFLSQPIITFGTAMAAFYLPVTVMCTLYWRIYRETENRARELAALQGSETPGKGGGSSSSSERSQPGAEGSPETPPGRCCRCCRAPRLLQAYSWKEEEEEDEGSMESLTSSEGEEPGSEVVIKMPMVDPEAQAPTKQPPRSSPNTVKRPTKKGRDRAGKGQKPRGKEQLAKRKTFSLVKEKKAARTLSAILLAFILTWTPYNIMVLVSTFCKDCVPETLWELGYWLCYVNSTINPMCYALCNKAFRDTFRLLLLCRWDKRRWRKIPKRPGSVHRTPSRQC", "assay": "Cholinergic receptor muscarinic 1 (CHRM1) small molecule agonists, cell-based qHTS assay (AID 1963589); note: nearly all actives have a fitted effect of over 35% in size", "conditions": "CHRM1-CHO cells, agonist mode, calcium flux fluorescence; series mostly up to 76.8 µM; activation: at the top concentration", "excerpt": "National Center for Advancing Translational Sciences [NCATS]\nDivision of Preclinical Innovation [DPI]\nU.S. Environmental Protection Agency [EPA]\nNational Institutes of Environmental Health Sciences [NIEHS]\nNational Toxicology Program [NTP]\nU.S. Food and Drug Administration [FDA]\nThe CHRM1 is a muscarinic receptor. This receptor plays a crucial role in learning and memory processes and has long been identified as a promising therapeutic target for the improvement of cognitive decline in Alzheimer's disease (AD). The CHRM1-CHO cell line stably expressing human muscarinic acetylcholine receptor M1 (CHRM1) can be used for screening agonists and antagonists of interactions between CHRM1 and its ligands. The CHRM1-CHO Calcium Flux Assay is a homogeneous fluorescence-based assay for detecting the intracellular calcium level using FDSS kinetic plate reader system.\nCHRM1-CHO cells were dispensed at 1000 cells/3uL/well in 1536-well black-clear bottom plates using a Multidrop Dispenser. After the assay plates were incubated at a 37 C/5% CO2 incubator for 18 h, 3 uL of Dye Loading Buffer was transferred to the assay plate by a Flying Reagent Dispenser. The assay plates were incubated at 37 C for 1h. For agonist mode, 23 nL of compounds dissolved in DMSO, positive controls or DMSO only was transferred to the assay plate by a pin tool. […] Each test compound was measured at 15 concentrations in three independent runs."}
{"compound": "CNNC", "activation": "-0.0032% (inactive)"}
{"compound": "CCc1ccc(C2CCNCC2)cc1", "activation": "0.95% [at 35.3 µM] (inactive)"}
{"compound": "CC[C@H](O)C(C[C@H](C)N(C)C)(c1ccccc1)c1ccccc1", "activation": "0.0813% (inactive)"}
{"compound": "CCC(C)(c1ccc(O)cc1)c1ccc(O)cc1", "Potency": "inactive"}
{"compound": "CC(=O)N[C@@H](CO)C(=O)N[C@@H](CC(=O)O)C(=O)N[C@@H](CCCCN)C(=O)N1CCC[C@H]1C(=O)O", "note": "(Ac-SDKP-OH)", "activation": "-0.212% [at 35.3 µM] (inactive)"}
{"compound": "C#C[C@]1(O)C=C[C@H]2[C@@H]3CCC4=CC(=O)CC[C@@H]4[C@H]3CC[C@@]21CC", "activation": "0.0458% [at 35.3 µM] (inactive)"}
{"compound": "CC1CCCCC1NC(=O)Nc1ccccc1", "note": "(stereo not given)", "activation": "-0.403% (inactive)"}
{"compound": "CN/C(=N\\[N+](=O)[O-])NCC1CCOC1", "note": "(stereo not given)", "activation": "-0.164% (inactive)"}
{"compound": "O=[N+]([O-])c1ccc2c3c(cccc13)CC2", "activation": "-0.319% (inactive)"}
{"compound": "N#Cc1c2ccccc2cc2ccccc12", "activation": "-0.586% (inactive)"}
{"compound": "Brc1ccc(Oc2ccc(Br)cc2Br)c(Br)c1", "activation": "0.508% (inactive)"}
{"compound": "C[N+]1(CCF)[C@@H]2CC[C@H]1CC(OC(=O)C(O)(c1ccccc1)c1ccccc1)C2", "note": "(stereo not given in full)", "activation": "-0.203% [at 35.3 µM] (inactive)"}
{"compound": "CCOP(=O)(OCC)O/C(=C/Cl)c1ccc(Cl)cc1Cl", "activation": "0.133% (inactive)"}
{"compound": "COP(=S)(OC)Oc1cc(Cl)c(I)cc1Cl", "activation": "1.41% (inactive)"}
{"compound": "COc1ccc(C(c2ccc(OC)cc2)C(Cl)(Cl)Cl)cc1", "activation": "-9.55% (inactive)"}
{"compound": "Nc1ccc(Cl)cc1C(=O)c1ccccc1F", "activation": "4.07% [at 35.3 µM] (inactive)"}
{"compound": "COc1ccc2c(c1OC)C(=O)O[C@H]2[C@@H]1c2cc3c(cc2CCN1C)OCO3", "activation": "-0.794% [at 35.3 µM] (inactive)"}
{"compound": "Oc1ccc(Cc2ccc(O)cc2)cc1", "activation": "1.97% (inactive)"}
{"compound": "CCC(OC(C)=O)C(CC(C)NC)(c1ccccc1)c1ccccc1", "note": "(stereo not given)", "activation": "1.55% (inactive)"}
{"compound": "CCCCC(CC)COP(=O)(Oc1ccccc1)Oc1ccccc1", "note": "(stereo not given)", "activation": "0.144% (inactive)"}
{"compound": "CC(C)(C)N(NC(=O)c1ccc(Cl)cc1)C(=O)c1ccccc1", "activation": "-0.599% (inactive)"}
{"compound": "CCCSC(=O)N(CCC)CCC", "activation": "0.215% (inactive)"}
{"compound": "CNC(=O)Oc1cc(C)c(SC)c(C)c1", "activation": "-0.947% (inactive)"}
{"compound": "CNC(=O)Oc1ccc(N(C)C)c(C)c1", "activation": "-2.19% (inactive)"}
{"compound": "CN(C)C1CSSSC1", "activation": "19.6% (inactive)"}
{"compound": "C=CC(=O)OCC(C)O", "note": "(stereo not given)", "activation": "-0.232% (inactive)"}
{"compound": "CNC(=O)O/N=C(/CSC)C(C)(C)C", "activation": "-0.011% (inactive)"}
{"compound": "OC(Cc1ccccc1Cl)(Cn1[nH]cnc1=S)C1(Cl)CC1", "note": "(stereo not given)", "activation": "0.761% (inactive)"}
{"compound": "Cc1ccc2ccccc2c1C", "Potency": "inactive"}
{"compound": "CCC(C)(C)c1cc(-n2nc3ccccc3n2)c(O)c(C(C)(C)CC)c1", "activation": "-1.6% (inactive)"}
{"compound": "O=C(O)c1cc(I)cc(I)c1I", "activation": "0.79% (inactive)"}
{"compound": "CCOC1Oc2ccc(OS(C)(=O)=O)cc2C1(C)C", "note": "(stereo not given)", "activation": "-1.36% (inactive)"}
{"compound": "CCCCCCCCCCCCCCCCCCn1cc[n+](C)c1", "activation": "-1.3% (inactive)"}
{"compound": "OC(c1ccc(F)cc1)(c1cncnc1)c1ccccc1Cl", "note": "(stereo not given)", "activation": "-1.14% (inactive)"}
{"compound": "CC(Oc1ccc(Oc2ncc(C(F)(F)F)cc2Cl)cc1)C(=O)O", "note": "(stereo not given)", "activation": "4.93% (inactive)"}
{"compound": "CCCCCCCCCCCCCCC(Br)C(=O)O", "note": "(stereo not given)", "activation": "-0.669% (inactive)"}
{"compound": "COC(=O)C(C)N(C(=O)Cc1ccccc1)c1c(C)cccc1C", "note": "(stereo not given)", "activation": "-0.794% (inactive)"}
{"compound": "Cc1cccc(Cc2cnc[nH]2)c1C", "activation": "-0.151% [at 35.3 µM] (inactive)"}
{"compound": "COP(=O)(OC)Oc1ccc([N+](=O)[O-])cc1", "activation": "0.0244% (inactive)"}
{"compound": "CC(C)Oc1cccc(NC(=O)c2ccccc2C(F)(F)F)c1", "activation": "-1.31% (inactive)"}
